Results reported in the supplement of paper PMC6555819.

Assays:
Experiment in all cases: PBM binding z-score (relative to random genomic background probes); higher = stronger binding; sequences stand for … in GC…GCGATTGACAGCGTAGAATGAAGG
[1] = test system: RARb homodimer (NR concentration 270 nM)
How it was run: (§1)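 Regression normalization was applied to scanned fluorescence from custom Agilent 4×180K protein-binding microarrays. Before scanning, arrays were incubated 1 h with ligand-free nuclear receptor dimers, and binding was detected with antibodies against each partner (one per run). Binding z-scores use the random background probes as reference.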

[2] = test system: RARg:RXRa (NR concentration 270 nM, RXRa partner concentration 90 nM)
How it was run: as §1

[3] = test system: RARg homodimer (NR concentration 270 nM)
How it was run: as §1

[4] = test system: RXRa DBDmut IVT, anti-RXR (DBD mutation: RXRa K156A/R161A, NR concentration 90 nM)
How it was run: as §1

[5] = test system: RXRa homodimer (NR concentration 180 nM)
How it was run: as §1

[6] = test system: THRa:RXRa (NR concentration 90 nM, RXRa partner concentration 90 nM)
How it was run: as §1

[7] = test system: THRa homodimer (NR concentration 90 nM)
How it was run: as §1

[8] = test system: VDR homodimer (NR concentration 270 nM)
How it was run: as §1

Sequence	PBM binding z-score [1]	PBM binding z-score [2]	PBM binding z-score [3]	PBM binding z-score [4]	PBM binding z-score [5]	PBM binding z-score [6]	PBM binding z-score [7]	PBM binding z-score [8]
TCTAGTTGGTCACGTAGGTCACACACGACGGGTA	3.66	3.36	3.67	1.06	2.91	2.39	1.04	1.22
ACTCCGAGGACAAAGGTCAGAGCTACGCCAGTGA	4.47	6.28	5.92	1.97	6.11	4.27	2.29	1.67
ACTGGGAGGACAAAGGTCAGAGCTACGCCAGTGA	4.78	6.22	5.14	1.06	5.47	3.85	1.25	1.41
TCGAGTAGGTTGGTCGGGGCATTCAGCCAACATA	0.0867	-0.467	-0.483	-0.0758	-0.429	0.33	0.0385	0.0879
CCTTACGGGTCACGAGGTTCTAGCACGACGAGCG	3.27	5.61	5.78	1.49	6.58	3.25	0.28	1.86
ATATGTAGGTTATGGGGTCATTCAGTTTGCGCAT	4.16	5.29	3.67	2.9	6.67	4.35	4.19	7.28
CCTTACGGGTCACTGACATGTTATAGCATTTGGA	3.05	4.89	4.58	2.2	5.13	2.61	0.312	1
TCTTGTAGATCAACAGGAGGTTAAGAAGGATCGA	0.431	0.952	0.15	0.27	1.09	0.94	-0.619	-0.0476
GCTAGTTGGTCAGTAAAAGGTCACAAACCGGTCG	4.94	4.99	4.28	0.203	4.8	3.32	1.15	1.71
CGTCAAAGTTCAAGGTAACCTAACAGAAAGCAGC	4.17	5.43	6.2	4.3	4.71	3.19	1.38	2.84
AACTCTAGGTAAGACTCAGTTCAGTGAAGAACGC	0.462	-0.177	0.0668	0.487	-0.128	0.636	0.228	1.15
GCTCGGAGGACAAGGGCAGAGCTTTGTCCGTAGA	0.567	-0.153	0.628	-0.927	-0.428	0.387	-0.399	-0.558
CCCAGCAGGCCAATCTGGGTCACTCAAGGCTTGA	2.53	1.29	1.5	-0.496	0.923	3.73	0.49	-0.172
TTACTAAGGTGAAAGGTCGTTGATGCACGCCTTG	3.02	4.74	2.37	1.45	6.58	4	2.17	1.78
CAAACTAGATCAAGAGGTCAAAGTCCGCTTCCCG	4.71	4.84	3.96	1.69	5.73	3.93	1.67	3.23
CGTCCAAGGTCATAGGAGGTAAGTGAAGACAGAT	3.21	5.58	5.93	3.37	5.29	4.6	2.43	2.6
TCTTTTAGATCAGCAGGTTAAGAAAGCTGGCCAA	0.0082	0.209	0.197	1.02	0.581	0.357	-0.515	0.00166
TCTGCTAGTTCAGTTGGTCAGCTAACGAGCTGCC	0.296	-0.136	0.0684	0.659	-0.391	-0.312	-0.718	-0.523
CCTTACGGGTCACTGATAGGTTATAGCATTTGGA	3.34	5.65	4.89	1.85	5.48	2.74	0.24	1.17
ACTAGCAGGCCAAGTTTGGGTCACTCCAACAAAG	2.33	2.23	1.55	0.0144	0.704	2.47	1.05	0.157
TAGCCTAGGTCAGGCGGGCCAGTATAGTGTCGGC	2.21	2.75	3.45	-1.1	1.3	1.86	-0.0587	-0.674
CTCGAAAGGTCTTGCTCAGGTGAGTATACCAAAC	1.29	1.52	1.33	0.0538	0.775	2.67	0.893	-0.0365
AGAATGAGGTTGAGATCAGGGAAACAGAATACAT	0.193	0.514	0.477	-0.1	0.612	1.35	-0.0652	0.0379
ATCGCTAGGTAAGACTCAGTTCAGTGAAGAACGC	-0.147	-0.35	-0.262	-0.408	-0.428	0.249	-0.192	0.334
CCGACTGGGGCAAAGCTTACCATACTCAGTACGA	-0.047	0.0271	0.339	0.525	-0.115	-0.341	-0.519	-0.448
TCGAGAAGGTTACCAATGGGGCATTCAGCTTTCT	1.48	3.02	1.19	0.529	1.86	0.779	-0.839	-0.528
CGTCCAAGGTCAATGCTATGTCAGTGAAAGCATT	4	5.86	6.28	3.14	4.94	3.81	1.93	2.37
TCTTGTAGATCAAAGGTTAACAAAGCCGAAGCCT	1.66	1.93	1.09	0.706	3.2	1.32	-0.41	-0.185
ATCTCTCGGTAAAAGTTCAGTGAATCCCGAGGAT	2.43	1.76	2.03	0.823	0.954	0.761	0.0329	1.74
